Assay outcomes as filed in PubChem BioAssay.
Rows were chosen to be rich in hits. Some 1.5% of all compounds tested hit in one or more screens of this group.
PINK1 modulator: changes PINK1 expression. PINK1 immunofluorescence, high-content cytometry, 24 h. Potency, µM (highest dose often 76.6 µM), actives largely listed as activators. 0.2% of 410,000 active; active = well fitted activation curve with a large enough effect; inconclusive = small, poorly fitted or top-dose-only effect; cell line not stated here; note: nearly all actives have a fitted effect of over 65% in size
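Measures PINK1 amount and localization on or inside mitochondria by immunofluorescence. Stable cells get compounds at 5 concentrations for 24 hours before fixation and staining; CCCP controls included.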
pAkt inh: Akt phosphorylation inhibition | activity change, % for hits at 50 µM | AID 651550 | 0.32% of 360,000 active | Neuro2A IGF-stimulated pAkt S473 HTRF, 20 min; stronger effect = lower value; in the data active = activity change below about -80%; inconclusive = mostly about -51% to -80%
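Neuro2A cells in DMEM with 0.5% FBS, overnight at 37 deg C, given compound at single 50 µM final, then IGF (6 nM final) for 20 min at 37 deg C. Lysed; phospho-Akt Ser473 by HTRF after 24 h, 665/615 ratio.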
BRCA1 expr up: increases BRCA1 expression; MCF7-BRCA1-FFLuc reporter, luminescence, 48 h; response scale: scaled: vehicle 0%, 10 µM genistein 100%; Potency, µM (highest dose often 46.1 µM), hits mostly activators; 1.1% of 380,000 active; note: nearly all actives have a fitted effect of over 80% in size
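Cells: MCF7-BRCA1-FFLuc, 2000/well. Exposure: 48 h, 37 °C, 5% CO2. Read: luminescence, 15 min post-substrate. Controls: genistein 10 microM (maximal activation), DMSO (neutral).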
TCR act: activates T cell receptor signaling. primary human leukocytes, anti-CD3, IL-2 HTRF, 48 h. Potency, µM (doses to about 9.22 µM), most hits filed as activators. 330,000 tested, under 10 active
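48 hr co-incubation of compounds, a-CD3 beads and primary human leukocytes; IL-2 quantified homogeneously by HTRF with anti-IL-2 K and d2 conjugates.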
Large screens that a line does not name were inactive. Unless noted, calls come from the whole dose curve; as a rule, active = well fitted curve in the direction sought with a large enough effect; inconclusive = small, poorly fitted or top-dose-only effect, or another doubt; inactive = no such curve, though single readings can be large; an effect the other way counts as inactive or inconclusive.

COc1ccc(-c2coc3cc(O)ccc3c2=O)cc1	BRCA1 expr up inconclusive
O=C(NCCC1=CCCCC1)c1cc(COc2c(F)cccc2F)on1	none
Cc1ccc(NCc2ccc(O)c3ncccc23)cc1	none
O=C(CN1C(=O)c2ccccc2C1=O)NCC1Cc2cccc(-c3ncccn3)c2O1 (centres undefined)	none (no result: pAkt inh, BRCA1 expr up, TCR act)
C/C(=N\NC(=O)c1ccccc1)c1cccc(Br)c1	BRCA1 expr up 10µM (no result: TCR act)
CCc1ccccc1NC(=O)N1CCOc2ccccc21	none (no result: pAkt inh, BRCA1 expr up, TCR act)
Cc1occc1C(=O)Nc1ccc(S(=O)(=O)N2CCCC2)cc1	none
COCCC1CCCCN1C(=O)c1ccc2nc(Cc3ccccc3F)oc2c1 (centres undefined)	BRCA1 expr up 7.9µM
CC1CCCC(NC(=O)/C=C/c2c(F)cccc2Cl)C1C (centres undefined)	BRCA1 expr up 11µM
COc1ccc(/C=C/C(=O)NC(=S)Nc2ccccn2)cc1	BRCA1 expr up 8.9µM
Cc1ccc(NCc2ccc(O)c3ncccc23)cc1C	PINK1 modulator inconclusive
C[n+]1ccc(/C=C/c2ccc(F)cc2)c2ccccc21	PINK1 modulator inconclusive (no result: pAkt inh, TCR act)
c1ccc(CSc2ccc(-c3cccs3)nn2)cc1	BRCA1 expr up inconclusive
O=C(CN(Cc1ccco1)C(=O)CNS(=O)(=O)c1ccccc1)NCc1ccccc1	pAkt inh -120%
CCN1CCCC1CNCc1cc2c(OC)c(OC)c(OC)cc2nc1N(C)C (centres undefined)	none (no result: pAkt inh, BRCA1 expr up, TCR act)
Nc1nc(-c2ccc(Br)cc2)cs1	BRCA1 expr up 16µM
Nc1ccc(N2CCCCC2)cc1N1CCCCC1	PINK1 modulator 16µM
O=C(NCc1nnc2n1CCN(Cc1ccc(C(F)(F)F)cc1)CC2)c1ccccn1	none (no result: pAkt inh, BRCA1 expr up, TCR act)
CC(C)Oc1ccc(C(=O)NCC2Cc3cc(F)cc(-c4cnccn4)c3O2)cc1 (centres undefined)	none (no result: pAkt inh, BRCA1 expr up, TCR act)
CN(C)CCNC(=O)CCCNC(=O)Cn1cnc2sc3c(c2c1=O)CCCC3	pAkt inh -119%
Cn1c(SCc2ccc(F)cc2)nnc1-c1cnccn1	BRCA1 expr up 11µM
Clc1ccc(N/N=C/c2ccncc2)cc1Cl	BRCA1 expr up 7.1µM
COc1ccc(OC)c(NC(=O)CSC2=Nc3ccccc3C3=NC(CCC(=O)NCc4ccco4)C(=O)N23)c1 (centres undefined)	none (no result: pAkt inh, BRCA1 expr up, TCR act)
COc1cc(-c2cnc3ccccc3c2)cc2c1OCCN(C(=O)CCC(=O)c1ccc(F)cc1)C2	none (no result: pAkt inh, BRCA1 expr up, TCR act)
COc1cc(CNc2nc(C)c(-c3ccn(CC4CCCN(C)C4)n3)s2)ccc1F (centres undefined)	none (no result: pAkt inh, BRCA1 expr up, TCR act)
CCc1ccc(-c2ccc(SCc3ccccn3)nn2)cc1	BRCA1 expr up 5.01µM
COc1ccc(NC(=S)Nc2ccccn2)cc1	BRCA1 expr up 4µM
O=C(c1cnccn1)N1CCC2(CC1)CN(c1ncccn1)C2	none (no result: pAkt inh, BRCA1 expr up, TCR act)
CCNC(=S)Nc1ccc2c(c1)oc1ccccc12	BRCA1 expr up 4.5µM
O=C(N/N=C\c1ccc(Oc2ccccc2)cc1)c1csnn1	BRCA1 expr up 13µM
COc1cc(C)c2c(=O)cc(-c3ccccc3)oc2c1	none (no result: pAkt inh, BRCA1 expr up, TCR act)
CC1CCN(c2ccc(C(=O)NCc3cccs3)cn2)CC1	BRCA1 expr up 14.1µM
O=C(Nc1ccc(C(=O)OCc2cc(=O)n3c4c(sc3n2)CCCC4)cc1)c1ccccc1	none (no result: pAkt inh, BRCA1 expr up, TCR act)
CC1CCCN(C(=O)CSc2nnc(-c3cccs3)o2)C1 (centres undefined)	none
COc1cccc(/C(C)=N/NC(=O)c2ccc(N(C)C)cc2)c1	BRCA1 expr up 4.5µM
CC(=O)c1cccc(OCc2cc(C(=O)NCCC3=CCCCC3)no2)c1	BRCA1 expr up 3.2µM
CCN1C(=O)C(=CC=CN(C)c2ccccc2)SC1=S	PINK1 modulator inconclusive, BRCA1 expr up 2.5µM (no result: TCR act)
Cc1ccc(NC(=O)Cc2cccs2)cc1Cl	BRCA1 expr up 11.2µM (no result: TCR act)
COc1ccccc1N1CCN(/N=C/C=C\c2ccco2)CC1	BRCA1 expr up 2.8µM
NC1=NC(=O)/C(=C/c2ccccc2OS(=O)(=O)c2ccccc2)S1	PINK1 modulator inconclusive
CCCSc1ncc(Cl)c(C(=O)Nc2sc3c(c2C(N)=O)CCCC3)n1	PINK1 modulator 8.9µM (no result: pAkt inh, TCR act)
Cc1ccc(-c2cc3onc(-c4ccccc4)c3c(=O)n2C)cc1	BRCA1 expr up inconclusive
C[N+](C)(C)c1ccc(/C=C/c2ccnc3ccccc23)cc1	PINK1 modulator 31.6µM (no result: pAkt inh, TCR act)
Cc1nnc(SCc2ccc3c(c2)OCO3)s1	BRCA1 expr up 8.9µM
COc1cc(-c2nc(-c3ccccn3)no2)cc(OC)c1OC	BRCA1 expr up 7.9µM
CN1CCCN(C(=O)[C@@H]2C[C@@H](Sc3nc4ccccc4[nH]3)CN2Cc2ccc(OC(F)(F)F)cc2)CC1	none (no result: pAkt inh, BRCA1 expr up, TCR act)
CN1C=C/C(=C\c2cc[n+](C)c3ccccc23)c2ccccc21	PINK1 modulator 5µM
Cc1ccc(C)c(NC(=O)CSc2nc(=O)n(Cc3ccncc3)c3c2CCC3)c1	none (no result: pAkt inh, TCR act)
Cc1ccc(C)c(NC(=O)c2ccccc2O)c1	PINK1 modulator 16µM
Cn1ncc2c(Nc3ccc(Cl)c(Cl)c3)ncnc21	none
COCc1c(C(=O)N2CCN(c3ccccc3O)CC2)cnn1-c1nccc(-c2cccs2)n1	none (no result: pAkt inh, BRCA1 expr up, TCR act)
COc1ccc(OC)c(CN2CCOc3ccc(CN4CCC(O)(c5cccnc5)CC4)cc3C2)c1	none (no result: pAkt inh, BRCA1 expr up, TCR act)
COc1ccc(-c2ccc(-c3noc(C)n3)c(OC)n2)cc1	PINK1 modulator 16µM, pAkt inh inconclusive (no result: TCR act)
COc1ccccc1CCNc1ncnc2sc(C(=O)N3CCCN(C=O)CC3)c(C)c12	none (no result: pAkt inh, BRCA1 expr up, TCR act)
CN(C)c1ccc(NC(=O)c2ccc3nc[nH]c3c2)cc1	BRCA1 expr up 13µM
COc1ccc(Cc2nc3ccc(C(=O)NCc4cccc(C)n4)cc3o2)cc1OC	none (no result: TCR act)
COc1cc(C(=O)Nc2ccc(S(=O)(=O)N(C)c3ccccc3)cc2)cc(OC)c1OC	none
CC(C)(C)c1csc(NC(=O)c2ccccc2O)n1	PINK1 modulator 28µM
Brc1ccccc1OCCCOc1cccc2cccnc12	BRCA1 expr up 8.91µM (no result: TCR act)
COC(=O)c1ccc(NC(=S)Nc2ccccn2)cc1	none
CS(=O)(=O)c1ccccc1NC(=O)COc1ccccc1C(=O)Nc1ccccc1	none (no result: pAkt inh, TCR act)
Cc1ccc(COn2c(-c3ccc(Cl)cc3)nc3ccc([N+](=O)[O-])cc32)cc1	PINK1 modulator inconclusive, BRCA1 expr up 10µM
O=C(c1cn(C2CCCN(Cc3cc(Cl)ccc3O)C2)nn1)N1CCCCC1 (centres undefined)	none (no result: pAkt inh, BRCA1 expr up, TCR act)
CCOC(=O)NC(=O)/C(C#N)=C\Nc1sccc1C(=O)OC	none
Cc1ccc2c(CC(=O)Nc3sccc3C(N)=O)coc2c1	BRCA1 expr up 1.3µM
COCC(=O)Nc1cc(C(=O)N2CCc3sccc3C2)c2c(c1)nc(-c1ccncc1)n2C	none (no result: pAkt inh, BRCA1 expr up, TCR act)
COc1cccc(CNC(=O)COc2cc(=O)n(C)c3ccccc23)c1	none (no result: pAkt inh, TCR act)
CC(=O)Oc1ccc2c(=O)c(-c3ccccc3)coc2c1	BRCA1 expr up 7.9µM
Cc1ccc(-n2ncc3c(Nc4cccc(C)c4)ncnc32)cc1	BRCA1 expr up 2.8µM (no result: pAkt inh, TCR act)
CN(C)CC(C)(O)c1ccc2c(c1)CN(Cc1cnn(-c3ccccc3)c1)CCO2 (centres undefined)	none (no result: pAkt inh, BRCA1 expr up, TCR act)
